Source: PubChem (several laboratories)
Cav32 inh: Cav3.2 calcium influx blockers – cell-based, Fluo-4 calcium fluorescence, FDSS, MLSMR library, primary screen; 100,000 tested, 4% active; Voltage-dependent T-type calcium channel subunit alpha-1H (Homo sapiens), O95180; AID 449739, 2010; Cav3.2-expressing cells; stronger effect = lower value; B-score at 10 µM;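 active means single-dose well whose peak fluorescence ratio is a statistical outlier from its plate by either plate-standardised score or position-corrected B-score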
CYP2C9 act: human CYP2C9 activators, primary screen, biochemical, luminescence. recombinant CYP2C9, luciferin-H conversion; stronger effect = higher value; factor 1 = untreated enzyme, 0 = blocked. Cytochrome P450 2C9 (Homo sapiens), P11712. activation factor at 5 µM. AID 1024, 2008. 96,000 tested, 1.4% active;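 active means activation factor of 2 or more for CYP2C9 at a 5 µM dose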;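 further: 0 = sulfaphenazole-blocked wells and 1 = vehicle-only wells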
CYP2C9 inh: blockers of cytochrome P450 2C9 activity – biochemical, luminescence, ADME assay, primary screen | CYP2C9 Supersomes, luciferin-H conversion | P11712 | inhibition, % at 5 µM | 96,000 tested, 20% active;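 active means blocking of liver enzyme CYP2C9 beyond about 50% at 5 µM, limit read from the data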
CYP2C19 inh: blockers of cytochrome P450 2C19 activity – biochemical, luminescence, ADME assay, primary screen | 96,000 tested, 21% active | P33261 | inhibition, % at 5 µM | CYP2C19 Supersomes, luciferin-H EGE luminescence, 30 min;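 active means CYP2C19 inhibition above a set limit at 5 µM in the primary screen, cut at about 50% in these data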;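 further: plate controls were negative control wells for no effect and 2.5 mM tranylcypromine positive control for full effect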
CYP2C19 activ: human CYP2C19 activators, primary screen, biochemical, luminescence; 96,000 tested, under 10 active; recombinant CYP2C19, luciferin-H EGE luminescence; stronger effect = higher value; 0 = fully inhibited enzyme, 1 = untreated enzyme; AID 1025, 2008; Cytochrome P450 2C19 (Homo sapiens), P33261; activation factor at 5 µM;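 active means activation factor of at least 2 at 5 µM in the primary screen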;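 further: 0 = wells with 2.5 mM tranylcypromine and 1 = vehicle-only wells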
Numbers without * were called inactive; · = no result given. Only some compounds are listed: those with a hit (about 27% of all), similar ones and a draw of the others.

SMILES	Cav32 inh	CYP2C9 act	CYP2C9 inh	CYP2C19 inh	CYP2C19 activ
O=C(NCc1cc(C(F)(F)F)cc(C(F)(F)F)c1)C1CC(c2cccc([N+](=O)[O-])c2)=NO1 (centres undefined)	-1.4	1.2	-22	-4	1
COC(=O)c1cc(OC)c(OC)cc1NC(=S)N1CCCCC1	0.1	0.9	7	50*	0.5
O=C(Nc1ccccc1-c1nnc(SCc2ccccc2)o1)c1ccccc1	-5.8*	0.2	79*	16	0.8
C=CCSc1nnc2c(n1)OC=Nc1ccc(Br)cc1-2	-0.094	0.4	60*	53*	0.5
CCOC(=O)Nc1sc(C)nc1-c1ccccc1	-0.098	0.8	18	61*	0.4
COCc1nnc(NC(=O)CC(C)C)s1	-1.2	·	·	·	·
CCN(CC)S(=O)(=O)c1ccc2[nH]cc(C(=O)NCCc3ccc(OC)c(OC)c3)c(=O)c2c1	0.47	0.4	60*	57*	0.4
C=C(C)CC1Nc2ccccc2NC1CC(=C)C (centres undefined)	-0.0034	1.1	-9	16	0.8
CSc1ccc(C2C(C#N)=C(N)Oc3c2ccc(=O)c2c(C)oc(C)c32)cc1 (centres undefined)	-1.5	0.4	59*	17	0.8
CCC(C)(C)n1nnnc1C(c1ccc(OC)c(OC)c1)N1CCN(c2ccc(F)cc2)CC1 (centres undefined)	-1.3	·	·	·	·
O=C(Nc1ccc(-c2nc3c(ccc4ccccc43)o2)cc1)c1ccco1	-0.013	1.5	-45	16	0.8
CCOc1cccc(SCc2noc(C(=O)NCC3CCCO3)c2C(=O)O)c1 (centres undefined)	0.31	0.5	50*	54*	0.5
Cn1c(C(C#N)C2=C(Cl)C(=O)N(c3ccccc3)C2=O)nc2ccccc21 (centres undefined)	-0.013	0.1	92*	78*	0.2
c1ccc(OCCCn2nnc(-c3cccnc3)n2)cc1	0.15	0.5	45	51*	0.5
O=S(=O)(Nc1ccc2c(c1)OCCO2)c1cccs1	0.32	0.8	23	28	0.7
c1ccc(-c2nnc(SCCC3OCCCO3)o2)cc1	·	1.2	-16	29	0.7
CCc1nc2ccc(F)cc2c(C(=O)NC2CCCCC2C)c1C (centres undefined)	-2.8	0.2	77*	37	0.6
O=C(CSc1nnc(Cn2nnc3ccccc32)o1)N(Cc1ccc(F)cc1)c1ccccc1	-2.3	0.4	59*	32	0.7
COc1ccc(CC(=O)Nc2ccc(-c3noc(-c4cccc(OC)c4)n3)cc2)cc1	-4.2*	0.8	23	12	0.9
CC1Cc2ccccc2N1C(=O)Cn1nnc(-c2ccccc2NC(=O)C2CCC2)n1 (centres undefined)	-2.1	·	·	·	·
CCCc1cc(C(=O)NCc2ccccc2)no1	-0.14	0.9	12	58*	0.4
CCOC(=O)c1cc(-c2ccccc2)sc1NC(=S)Nc1cccc(C)n1	0.12	0.9	6	4	1
COc1ccc(C2C(C(=O)NCc3ccccc3)=C(C)Nc3ncnn32)cc1OC (centres undefined)	0.24	1.1	-12	-7	1.1
O=C(C1CC1)N1CCc2cc(Br)cc(S(=O)(=O)NCC3COc4ccccc4O3)c21 (centres undefined)	-4.1*	0.4	59*	91*	0.1
Cn1cnnc1SCC(=O)NCCc1ccccc1	-0.35	1.1	-7	23	0.8
SMILES	Cav32 inh	CYP2C9 act	CYP2C9 inh	CYP2C19 inh	CYP2C19 activ
CCOC(=O)CSc1nc2sc3c(c2c(=O)[nH]1)CC(C)(CC)OC3 (centres undefined)	-0.9	0.9	12	16	0.8
Cc1csc2nc(CSc3ccc(Cl)cc3)cn12	-1.1	3.6*	-261	73*	0.3
Cc1ccc(S(=O)(=O)N2CCC(=O)N(CCOC(=O)Nc3ccc(C)c(C)c3)CC2)cc1	-0.87	·	·	·	·
COC(=O)C(NNc1ccccc1)(NC(=O)c1cccc(F)c1)C(F)(F)F (centres undefined)	-0.7	0.2	84*	83*	0.2
O=S1(=O)CCC(N=Cc2cc(Br)ccc2O)C1 (centres undefined)	-12*	1.1	-8	-11	1.1
O=C(COC(=O)c1ccc(S(=O)(=O)NCc2ccco2)cc1)Nc1ccccc1OC(F)F	-1.8	0.2	76*	5	1
COc1ccc(/C=C\C(=O)CC(O)(c2ccccc2)C(F)(F)F)cc1 (centres undefined)	-2.4	0.8	19	42	0.6
CCCOc1ccc(/C=N/NC(=O)C2CCCN2S(=O)(=O)c2ccc(Cl)cc2)cc1 (centres undefined)	0.82	0.6	41	26	0.7
O=c1[nH]c(=O)n(C2CCCO2)cc1Br (centres undefined)	-0.59	1	2	-2	1
COc1cccc2c1OC1(C)CC2NC(=O)N1c1cccc(C(=O)Nc2ccc3c(c2)OCCO3)c1 (centres undefined)	0.092	0.3	72*	29	0.7
Cn1c(=O)c(NCCO)c2c3c(cccc31)C(=O)c1ccccc1-2	-9*	0.5	45	20	0.8
COc1ccc(CCNC(=O)COC(=O)c2ccco2)cc1OC	-0.0056	1.1	-10	-1	1
COc1ccc(C(=O)Oc2cc(/C=N/NS(=O)(=O)c3ccccc3)ccc2OC)cc1	0.79	0.7	33	19	0.8
N#CC1=C(N)Oc2n[nH]c(-c3cccs3)c2C1c1cccs1 (centres undefined)	-0.14	0.8	15	4	1
CCNc1c2c3c(cccc3n(C)c1=O)C(=O)c1ccccc1-2	-9.2*	0.5	53*	18	0.8
CC1(C)NC(=O)N(CCCCOc2cccc(C(F)(F)F)c2)C1=O	-0.96	0.4	61*	85*	0.2
C=CCOC(=O)COc1ccc2c(C)c(CC)c(=O)oc2c1	0.61	1	-4	64*	0.4
CCCCN(C(=O)c1ccc(Cl)cc1)C1CC2CCC(C1)N2C (centres undefined)	0.32	1	-3	22	0.8
COc1ccc(C2CC(=O)NC3=C2C(=O)CCC3)cc1Cl (centres undefined)	·	1.1	-15	21	0.8
CCOC(=O)c1[nH]c(C)c(C(=O)c2ccc(C)cc2)c1C	-1.5	0.7	35	63*	0.4
Cc1ccc(-c2nnc(SCC(=O)CC(=O)Nc3ccccc3)n2-c2ccccc2)cc1	0.0027	0.8	20	3	1
O=c1[nH]c2cc3c(cc2cc1CN(Cc1nnnn1C1CCCC1)C1CCCC1)OCCO3	-0.65	1.1	-12	-9	1.1
Cn1c2ccccc2c2nn(-c3ccccc3)c(=O)cc21	0.65	0.7	30	71*	0.3
